# Test results: PubChem BioAssay AID1240 (Sanford-Burnham Center for Chemical Genomics, 2008)
# Screen size: about 50,000 compounds; about 800 (1.6%) showed an effect of 50% or more. The sample holds strong results, similar compounds and a random draw of the others, so the mix is not that of the screen.
# Biological target: Bcl-2-like protein 10 (Homo sapiens) (UniProt Q9HD36)
# Assay: TR3 peptide-Bcl-B binding displacers, biochemical primary FP assay, phenotype converters (AID 1240);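 note: 0% = Bcl-B with tracer peptide and DMSO and 100% = tracer peptide lacking Bcl-B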
# Conditions: GST-Bcl-B / FITC-TR3 peptide fluorescence polarization; stronger effect = higher value; compound at 3.75 mg/L
# Sequence of Bcl-2-like protein 10 (Homo sapiens) (Q9HD36 whole entry, looked up): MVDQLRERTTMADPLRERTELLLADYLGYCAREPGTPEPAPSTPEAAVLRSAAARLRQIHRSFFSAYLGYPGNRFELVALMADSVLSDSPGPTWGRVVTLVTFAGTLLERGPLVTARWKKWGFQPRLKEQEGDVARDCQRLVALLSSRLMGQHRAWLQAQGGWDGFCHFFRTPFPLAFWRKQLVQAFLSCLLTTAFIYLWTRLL
row,Compound,displacement [%]
1,COc1ccc(-c2nc3ccccc3o2)cc1NC(=O)c1cc2ccccc2cc1OC,-8.6
2,O=Cc1cn(-c2ccccc2)nc1-c1ccc(Cl)cc1,7.5
3,O=C1c2ccccc2-c2onc3ccc(Nc4cccc([N+](=O)[O-])c4)c1c23,24.2
4,Nc1nnc(CCC(=O)c2ccccc2)s1,3.5
5,Cc1cccc(C(=O)Oc2ccc(/C=C3/N=C(c4ccccc4)OC3=O)cc2)c1,0.5
6,Cc1ccc(C(=O)N2C(C)CCCC2C)cc1[N+](=O)[O-] (stereo not given),-4
7,CC(C)(C)c1ccc(OCCn2cc(/C=C3/SC(=S)NC3=O)c3ccccc32)cc1,15.2
8,COc1ccc(-c2cc(C(F)(F)F)n3nc(C(N)=O)c(Cl)c3n2)cc1OC,33.4
9,COc1cc([N+](=O)[O-])ccc1-c1ccc(/C=C2/C(=N)N3N=C(C(C)C)SC3=NC2=O)o1,77
10,O=C(O)c1c(F)c(F)c(F)c(F)c1-c1ccc(Cl)cc1,11.8
11,O=C(O)c1cccc2c1NC(c1ccc(Cl)cc1)C1CC=CC21 (stereo not given),148
12,COc1cccc(C2C(C(=O)Nc3ccccc3)=C(C)N=c3s/c(=C\c4c[nH]c5ccccc45)c(=O)n32)c1 (stereo not given),113
13,O=C(NCc1ccccc1)c1nn2c(c1Cl)NC(c1ccc(Cl)cc1)CC2C(F)(F)F (stereo not given),1.1
14,Cc1cc(C=C2C(=O)NC(=S)NC2=O)c(C)n1-c1ccc(N2CCOCC2)cc1,22.3
15,O=C(Cn1cc(/C=C2/C(=O)NC(=S)N(c3ccccc3F)C2=O)c2ccccc21)Nc1ccccc1,30.7
16,Cc1n[nH]c(C)c1Sc1ccccc1N=Cc1cc([N+](=O)[O-])ccc1O,3.6
17,COc1ccc(/C=C2\SC(N3CCCCCC3)=NC2=O)cc1OC,-1.9
18,CC(=O)Oc1ccc(N2C(=O)C3C4C=CC(C4=C(C)C)C3C2=O)cc1 (stereo not given),-3.2
19,COc1cc([N+](=O)[O-])ccc1-c1ccc(/C=C2\C(=O)NC(=O)N(c3ccc(C)c(C)c3)C2=O)o1,75.5
20,CC(=O)N(Cc1ccc2c(c1)OCO2)C1CC(=O)N(c2cccc(Cl)c2)C1=O (stereo not given),16
21,CCN(CC)S(=O)(=O)c1ccc(NC(=O)c2ccco2)cc1,-5.1
22,CCc1ccc(NC(=O)C(=O)NCc2ccccc2OC)cc1,6.8

row,Compound,displacement [%]
1,COc1ccc(N2C(=O)NC(=O)/C(=C/c3ccc(OCCOc4ccc(C)cc4)c(OC)c3)C2=O)cc1,12.8
2,CN1C(=O)/C(=C\c2ccccc2OCCOc2ccc([N+](=O)[O-])cc2)SC1=S,133
3,Clc1ccc(-c2ccc(/C=C\c3nc4ccccc4o3)o2)cc1,95.3
4,CN(C)c1ccc(/C=C/C(=O)c2ccc3c(c2)OCCO3)cc1,-18.8
5,CCN(CC)c1ccc(/C=C(\C#N)c2nn(CCO)c(N)c2C#N)cc1,68.2
6,Cc1cccc(N2C(=O)S/C(=C/c3ccc(N(C)C)cc3)C2=O)c1,95.7
7,O=C(c1nn2c(C(F)(F)F)cc(-c3ccco3)nc2c1Cl)N1CCN(Cc2ccccc2)CC1,1.1
8,CC1(C)CC(=O)C2=C(C1)Nc1ccccc1NC2c1ccc(-c2ccccc2[N+](=O)[O-])o1 (stereo not given),-15.9
9,CCOc1cccc(-c2cc(C(=O)N3CCN(C)CC3)c3ccccc3n2)c1,-5.5
10,COc1ccc(/C=C2/N=C(c3ccc(Br)cc3)OC2=O)cc1,99.4
11,COc1cc(CNc2ccc(Br)cc2C)cc(OC)c1OC,13.2
12,Cc1ccc(-c2[nH]n3c(=O)c4c(nc3c2C)CCCC4)cc1,-2.2
13,Cc1cc(C)cc(N2C(=O)NC(=O)/C(=C\c3ccc(N(C)C)cc3)C2=O)c1,127
14,CS(=O)(=O)N(CC(=O)O)c1ccc(F)cc1,6.7
15,O=C(CNc1ccc2ccccc2c1)N/N=C/c1ccc(Br)c([N+](=O)[O-])c1,-4.4
16,O=C1/C(=C\c2ccc(N3N=C(c4ccccc4)CC3c3ccccc3)cc2)SC(=S)N1C1CCS(=O)(=O)C1 (stereo not given),-14.9
17,CC(C)CCn1c(=O)[nH]c2ccccc21,10.2
18,CCOc1ccc(C2C(C(=O)/C=C/c3ccccc3)=C(O)C(=O)N2CCCCCC(=O)O)cc1 (stereo not given),-1
19,CCOC(=O)C1=C(C)N=c2s/c(=C\c3ccc(C(=O)O)cc3)c(=O)n2C1c1ccc(OC)c(OC)c1 (stereo not given),-22.8
20,Cc1cc(C)nc(SCC(=O)NN=C2CCCCCC2)n1,3.9
21,CCC1=NN2C(=N)/C(=C/c3ccc(-c4ccc(C(=O)O)cc4)o3)C(=O)N=C2S1,44.1
22,COc1cccc(CN2CCN(Cc3cc(OC)ccc3OC)CC2)c1,-9

row,Compound,displacement [%]
1,O=C(COc1ccccc1[N+](=O)[O-])Nc1ccc2oc(-c3cccc4ccccc34)nc2c1,56.9
2,O=C1ON=C(c2ccccc2)/C1=C/c1cccnc1,-9.2
3,CC1(C)Nc2ccccc2N(Cc2ccc(Cl)c(Cl)c2)C1=O,-7.9
4,CCOc1ccc(C(=O)Nc2cccc(-c3nc4cc(C)ccc4o3)c2C)cc1,17.4
5,CN(C)c1ccc(/C=N/NC(=O)c2ccc(CN3CCOCC3)cc2)cc1Br,6.3
6,CC(=O)c1cccc(NC(=O)CC2S/C(=N\N=C\c3cccs3)NC2=O)c1 (stereo not given),-3.9
7,NC(=O)c1ccc(NC(=O)C2CCCC2)cc1,-4
8,CCC1=NN2C(=N)/C(=C/c3ccc(-c4ccc(Cl)cc4)o3)C(=O)N=C2S1,66.7
9,O=C(/C=C\Nc1ccc([N+](=O)[O-])cc1Br)c1ccc2c(c1)OCO2,3
10,O=C1C(NC2CCCCC2)=C(N2CCCCC2)C(=O)c2ccccc21,7.4
11,CC(C)COc1ccc(C(=O)Nc2ccc(-c3nc4ccccc4o3)cc2)cc1,10
12,CCc1cc(C)cc(OCCOc2ccc([N+](=O)[O-])cc2/C=C2/SC(=S)N(C)C2=O)c1,20.5
13,O=C(c1ccccc1)c1ccc(N=Cc2ccc([N+](=O)[O-])s2)cc1,8.8
14,COC(=O)c1cc(C(=O)N2CCCC2)cc([N+](=O)[O-])c1,12.7
15,COc1ccc(C=C2C(=O)N(c3ccc(C)cc3)C(=S)N(c3ccc(C)cc3)C2=O)cc1C(=O)O,15
16,COc1ccc(N2C(=O)/C(=C/c3cn(Cc4ccccc4)c4ccccc34)C(=O)NC2=S)cc1,25
17,COc1ccc(N2C(=O)NC(=O)/C(=C/c3ccc(-c4cccc([N+](=O)[O-])c4)o3)C2=O)cc1,-12.5
18,COc1ccc(/C=C2\NC(=S)N(c3ccccc3)C2=O)cc1OC,41.7
19,Cc1ccccc1OCCOc1cccc(/C=C2/SC(=S)N(C)C2=O)c1,1.2
20,COc1cccc(C(=O)Nc2ccc3oc(-c4ccc(F)cc4Cl)nc3c2)c1,17.1
21,COC(=O)Cn1cc(/C=C2\C(=O)NC(=O)N(c3cccc(F)c3)C2=O)c2ccccc21,35.8
